We go through 13 compounds from PubChem BioAssay (NCI).

Compounds without any hit were thinned out: in the full panel of roughly 83,000, 20% have a hit.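 Note: values are percent growth. 100 is the growth of untreated cells, values between 100 and 0 indicate rising inhibition; between -100 and 0 indicates cell death.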 A number with no mark means an inactive call. Calls of active or inactive are those of the source. The calls were made as follows: active = growth percent below 10; inactive = the rest.

Some test systems named below: SK-MEL-2 melanoma; EKVX NSCLC; SN12C renal; UO-31 renal; TK-10 renal; ACHN renal; CAKI-1 renal; A498 renal; CCRF-CEM leukemia; MOLT-4 leukemia.
What all share (test): NCI-60 one-dose screen, 48 h (100 = growth as untreated, 0 = no growth, -100 = all killed)
Details in all cases: 10 µM unless noted

For `CCOC(=O)c1cn2c3c(cc(C)cc3c1=O)C(=O)/C(=C/c1ccccc1)C2`, the growth in the assay with SK-MEL-2 melanoma was 95.5%; with EKVX NSCLC, 101%; with SN12C renal it was 94.2%; in the assay with UO-31 renal, 57.6%; with TK-10 renal it was 75%; with ACHN renal it was 91.3%. The growth with CAKI-1 renal was 73.3%; with A498 renal it was 86.9%; with CCRF-CEM leukemia, 93.5%; in the assay with MOLT-4 leukemia it was 86.9%.
On to `CC12CCC3C4(C)COC(c5ccco5)OC4CCC3(C)C1CC(C1=CCOC1=O)O2` (stereo not given), for which the growth was 131% in the assay with SK-MEL-2 melanoma; 91.6% in the assay on EKVX NSCLC; 96.4% in the assay with SN12C renal; 81.5% in the assay on UO-31 renal; 105% with TK-10 renal; 102% in the assay with ACHN renal. Moreover, the growth in the assay with CAKI-1 renal was 92.4%; with A498 renal, 103%; in the assay with CCRF-CEM leukemia, 101%; in the assay on MOLT-4 leukemia, 97.5%.
With `Cc1cc(N/N=C/c2nc(-c3ccc(Br)cc3)oc2C)c2cc(Cl)ccc2n1`, the growth with SK-MEL-2 melanoma was 110%; in the assay with EKVX NSCLC, 95.7%; in the assay on SN12C renal it was 48.4%; in the assay on UO-31 renal it was 86.6%; with TK-10 renal, 114%; with ACHN renal, 86.9%. Besides, the growth in the assay with CAKI-1 renal was 96.2%; in the assay with A498 renal, 85.5%; with CCRF-CEM leukemia, -16.6% (active); in the assay with MOLT-4 leukemia, 3.49% (active).
With `Cc1c(C(=O)/C=C/c2csc3ccccc23)[n+](=O)c2ccccc2n1[O-]`, the growth with SK-MEL-2 melanoma is 95.3%; in the assay on EKVX NSCLC it was 67.8%; with SN12C renal it was 78.7%; with UO-31 renal, 36.8%; in the assay on TK-10 renal, 76.5%; in the assay with ACHN renal, 85%. Moreover, the growth in the assay with CAKI-1 renal was 17%; in the assay on A498 renal, 118%; with CCRF-CEM leukemia, 51.9%; with MOLT-4 leukemia, 81.8%.
Consider `Cc1ccc(N2CCN(C(C)C(N)=O)CC2)cc1` (stereo not given), for which the growth was 134% in the assay on SK-MEL-2 melanoma; 118% in the assay on EKVX NSCLC; 92.8% in the assay on SN12C renal; 82.2% in the assay with UO-31 renal; 114% in the assay with TK-10 renal; 106% in the assay on ACHN renal. The growth was 107% in the assay with CAKI-1 renal, 115% in the assay with A498 renal, 98.2% in the assay with CCRF-CEM leukemia and 117% with MOLT-4 leukemia.
In the case of `O=C1/C(=C/c2ccc([N+](=O)[O-])cc2)CN(C(=O)CCN2CCC(=NO)CC2)C/C1=C\c1ccc([N+](=O)[O-])cc1`, the growth in the assay with SK-MEL-2 melanoma was 2.76% (active); in the assay with EKVX NSCLC it was -31.9% (active); in the assay on SN12C renal, -17.6% (active); in the assay on UO-31 renal it was -94.9% (active); with TK-10 renal it was 8.77% (active); in the assay on ACHN renal it was -59.2% (active). The growth is -46.3% (active) with CAKI-1 renal, -3.11% (active) in the assay on A498 renal, -13.3% (active) with CCRF-CEM leukemia and -7.02% (active) in the assay on MOLT-4 leukemia.
As to `Nc1nc(=O)c2ccccc2s1`, the growth in the assay with SK-MEL-2 melanoma is 104%; in the assay with EKVX NSCLC, 111%; in the assay with SN12C renal, 98.9%; in the assay on UO-31 renal, 78.3%; with TK-10 renal, 114%; with ACHN renal it was 99.4%. The growth is 101% with CAKI-1 renal, 131% in the assay on A498 renal, 92.2% in the assay with CCRF-CEM leukemia and 103% in the assay on MOLT-4 leukemia.
Turning to `COc1ccc(Nc2nn3c(C)cc(C)nc3c2C(=O)Nc2ccc(C)cc2)c(OC)c1`, the growth was 92.7% in the assay on SK-MEL-2 melanoma; 103% in the assay with EKVX NSCLC; 98.4% in the assay on SN12C renal; 82% in the assay with UO-31 renal; 107% in the assay on TK-10 renal; 101% with ACHN renal. Moreover, the growth is 95.7% in the assay with CAKI-1 renal, 117% with A498 renal, 106% in the assay on CCRF-CEM leukemia and 107% in the assay with MOLT-4 leukemia.
Consider `CCCCCCCCCCCCCCCCCCNC(=O)[C@H]1CSC(c2cccs2)N1` (stereo not given in full), for which the growth was -86.7% (active) in the assay with SK-MEL-2 melanoma; 3.9% (active) in the assay with EKVX NSCLC; -84.2% (active) in the assay with SN12C renal; 45.6% in the assay on UO-31 renal; 29.9% in the assay on TK-10 renal; 67.9% in the assay with ACHN renal. Further, the growth in the assay on CAKI-1 renal was -0.0289% (active); in the assay on A498 renal it was 68.1%; with CCRF-CEM leukemia, -33.4% (active); with MOLT-4 leukemia it was 3.87% (active).
Consider `CN(C)c1oc(C2OC2c2ccccc2)nc1C#N` (stereo not given), for which the growth in the assay on SK-MEL-2 melanoma was 99.4%; with EKVX NSCLC it was 102%; in the assay on SN12C renal, 95.1%; in the assay with UO-31 renal, 77.8%; with TK-10 renal, 129%; in the assay on ACHN renal, 94.7%. Besides, the growth in the assay with CAKI-1 renal is 93.7%; in the assay on A498 renal, 123%; in the assay with CCRF-CEM leukemia, 86.1%; in the assay with MOLT-4 leukemia, 97.7%.
As for `COc1cc(NC(=O)SC2=NCCS2)cc(OC)c1`, the growth in the assay with SK-MEL-2 melanoma is 106%; in the assay on EKVX NSCLC it was 113%; in the assay with SN12C renal, 91.8%; with UO-31 renal, 93.6%; in the assay on TK-10 renal, 126%; in the assay with ACHN renal, 102%. For the same compound, the growth in the assay on CAKI-1 renal was 108%; with A498 renal, 90.3%; in the assay with CCRF-CEM leukemia, 99.5%; in the assay on MOLT-4 leukemia, 110%.
For the compound `Clc1cccc(-c2cc(-c3ccc4c(c3)OCCO4)[nH]n2)c1`, the growth in the assay on SK-MEL-2 melanoma is 17.9% [25 µM]; in the assay on EKVX NSCLC, 24.3% [25 µM]; in the assay with SN12C renal it was 36.3% [25 µM]; in the assay on UO-31 renal, 44.2% [25 µM]; in the assay with TK-10 renal, 61% [25 µM]; with ACHN renal, 44.7% [25 µM]. Also, the growth in the assay on CAKI-1 renal is 29% [25 µM]; in the assay with A498 renal it was 6.47% [25 µM] (active); in the assay with CCRF-CEM leukemia it was 17.9% [25 µM]; in the assay on MOLT-4 leukemia it was 25.8% [25 µM].
As to `COc1cc(/C=N\NC(=O)CN2CCN(c3cc4c(cc3F)c(=O)c(C(=O)N/N=C/c3cc(OC)c(OC)c(OC)c3)cn4C3CC3)CC2)cc(OC)c1OC`, the growth with SK-MEL-2 melanoma was -26.2% (active); in the assay on EKVX NSCLC, 55.2%; with SN12C renal, -25.8% (active); with UO-31 renal, 71.8%; in the assay with TK-10 renal, 64.2%; in the assay on ACHN renal, 93.7%. The growth in the assay with CAKI-1 renal was 77.7%; in the assay on A498 renal it was 46.6%; with CCRF-CEM leukemia, 4.32% (active); in the assay with MOLT-4 leukemia, 0.748% (active).
